PubChem BioAssay (NCI)
Compounds without any hit were thinned out: in the full panel of roughly 79,000, 15% have a hit. Unmarked numbers belong to inactive results. Calls of active or inactive are those of the source. No stated cut-off is given here; in the data, active means growth inhibition above about 70%; inactive means the rest.

Assays:
[1] = NCI Yeast Anticancer Drug Screen. Data for the rad50 strain (AID 155);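 further: 0% = growth of vehicle-only cultures of the same strain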; conditions: S. cerevisiae rad50 strain growth inhibition, active compounds read high
In short: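 Yeast carrying a defined DNA repair defect were exposed to test compounds, and growth was compared with vehicle-treated controls to give percent inhibition.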

[2] = NCI Yeast Anticancer Drug Screen. Data for the mec2-1 strain (AID 157); conditions: S. cerevisiae mec2-1 strain, active compounds read high
In short: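 Each compound was tested on mec2-1 yeast, a strain altered in DNA damage repair or cell cycle control. Growth inhibition is reported relative to vehicle.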

[3] = NCI Yeast Anticancer Drug Screen. Data for the sgs1 mgt1 strain (AID 161);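 further: 0% = growth of cultures given vehicle only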; conditions: S. cerevisiae sgs1 mgt1 strain, active compounds read high
In short: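 Mutant yeast exposed to compound; growth scored against vehicle-only wells.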

[4] = NCI Yeast Anticancer Drug Screen. Data for the cln2 rad14 strain (AID 165);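 further: 0% = growth equal to vehicle treated cultures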; conditions: S. cerevisiae cln2 rad14 strain, active compounds read high
In short: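 Test compounds were added to cln2 rad14 yeast cultures; inhibition of growth was then determined by comparison with vehicle treatment.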

[5] = NCI Yeast Anticancer Drug Screen. Data for the bub3 strain (AID 167); conditions: S. cerevisiae bub3 mutant strain, active compounds read high
In short: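 Compounds were applied to a genetically altered yeast strain carrying a cell-cycle control defect. Growth inhibition was scored against vehicle-treated controls.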

[6] = NCI Yeast Anticancer Drug Screen. Data for the mlh1 rad18 strain (AID 175); conditions: S. cerevisiae mlh1 rad18 strain growth inhibition, active compounds read high
In short: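 Inhibition values reflect reduced growth of mutant yeast versus vehicle-treated controls following compound exposure; the mutations affect DNA damage repair.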

[7] = at 5.0 µM (retest, dose inferred, filed as 0.5)
[8] = at 50.0 µM (retest, dose inferred, filed as 5.0)

Row | Structure (SMILES) | growth inhibition [1, 7] | growth inhibition [1, 8] | growth inhibition ([1]; at 50.0 µM) | growth inhibition [2, 7] [%] | growth inhibition [2, 8] | growth inhibition ([2]; at 50.0 µM) | growth inhibition [3, 7] [%] | growth inhibition [3, 8] | growth inhibition ([3]; at 50.0 µM) | growth inhibition [4, 7] [%] | growth inhibition [4, 8] | growth inhibition ([4]; at 50.0 µM) | growth inhibition [5, 7] [%] | growth inhibition [5, 8] | growth inhibition ([5]; at 50.0 µM) | growth inhibition [6, 7] [%] | growth inhibition [6, 8] | growth inhibition ([6]; at 50.0 µM)
1 | Cc1ccccc1C(=O)C(C)c1ccccc1 (configuration not stated) | -19% | -6% | 6.35% | -8 | -4% | 9.25% | -2 | -7% | 12.5% | -35 | -5% | 44.4% | -8 | 3% | 4.5% | -24 | 4% | -9.2%
2 | Nc1ccc(CSc2ccc(Cl)cc2)cc1Cl | -3% | 99% (active) | 37% | -5 | 99% (active) | 3.9% | -6 | 98% (active) | 40.9% | -16 | 99% (active) | -24.7% | 32 | 99% (active) | 4.35% | 1 | 99% (active) | 13.7%
3 | Cc1ccc(C)c2[nH]c(-c3ccccc3)cc12 | -1% | 99% (active) | 99.3% (active) | -37 | 99% (active) | 99.2% (active) | 0 | 99% (active) | 99.3% (active) | 0 | 99% (active) | 99.1% (active) | -5 | 99% (active) | 99.2% (active) | -1 | 99% (active) | 99.2% (active)
4 | O=C(c1c(F)c(F)c(F)c(F)c1F)N1CCN(C(=O)c2c(F)c(F)c(F)c(F)c2F)C1=S | 0% | 91% (active) | 88.2% (active) | 15 | 81% (active) | 88.7% (active) | 8 | 94% (active) | 90.9% (active) | 8 | 88% (active) | 85.3% (active) | -7 | 86% (active) | 85.3% (active) | 32 | 92% (active) | 91.2% (active)
5 | O=C1CCCC/C1=C/c1ccc(Cl)cc1 | -151% | 35% | 87.3% (active) | -49 | -13% | 81.2% (active) | -64 | 35% | 82% (active) | -57 | -37% | 33% | -64 | 27% | 73.7% (active) | -229 | 36% | 90.8% (active)
6 | CNCC(OB(c1ccccc1)c1ccccc1)c1ccccc1 (configuration not stated) | 4% | 99% (active) | -22.9% | 12 | 99% (active) | -5.2% | 1 | 95% (active) | 61.7% | 9 | 99% (active) | -26.6% | -7 | 99% (active) | 5.75% | 0 | 99% (active) | 44.1%
7 | COc1ccc(CCCC(=O)O)c2c(OC)cccc12 | 14% | 58% | 80.8% (active) | 0 | 48% | 39.9% | 7 | 62% | 60.8% | 23 | 55% | 72.2% (active) | 4 | 60% | 49.9% | 5 | 73% (active) | 78.3% (active)
8 | CCOC(=O)C(CCOC)C(=O)OCC | 4% | 81% (active) | 73.3% (active) | 0 | 30% | 70.9% (active) | 1 | 46% | 43.9% | 3 | 65% | 41.8% | 1 | 48% | 95.7% (active) | 5 | 72% (active) | 43.6%
9 | NCC(CS)C(=O)NC(CS)C(=O)NC(CS)C(=O)NCCNc1ccc(NCCNC(=O)C(CS)NC(=O)C(CS)NC(=O)C(CN)CS)c2c1C(=O)c1c(O)ccc(O)c1C2=O (configuration not stated) | 80% (active) | 78% (active) | 61.1% | 34 | 85% (active) | 70.8% (active) | 36 | 82% (active) | 72% (active) | 23 | 84% (active) | 65.7% | 36 | 58% | 65% | 40 | 75% (active) | 53.9%
10 | CCOc1ccc(/C=C2\NC(=S)N(/C=C3\C(=O)Oc4ccccc4C3=O)C2=O)cc1 | 77% (active) | 91% (active) | -16.1% | 6 | 71% (active) | -28.6% | -30 | 58% | 0.45% | -14 | 70% (active) | -39.2% | -31 | 76% (active) | -23.9% | 11 | 94% (active) | -8.6%
11 | CCC(C)Sc1nc2c([nH]1)c(=S)n(C)c(=O)n2C (configuration not stated) | 9% | 39% | 87.7% (active) | 20 | 52% | 96% (active) | 5 | -19% | 96.7% (active) | -3 | 17% | 23.9% | 16 | 49% | 95.7% (active) | 1 | 24% | 95.2% (active)
12 | Cc1ccc(NC(=S)SCc2ccc3c(c2)OCO3)cc1Br | 46% | 96% (active) | 89.8% (active) | 29 | 98% (active) | 91.8% (active) | 55 | 98% (active) | 91.9% (active) | 52 | 98% (active) | 88.5% (active) | 58 | 99% (active) | 91% (active) | 36 | 97% (active) | 89.8% (active)
13 | CN(C)C(=O)/N=c1\ss/c(=N\C(=S)N(C)C)n1-c1ccccc1 | -1% | 78% (active) | 68.2% | -9 | 56% | 45.8% | 4 | 95% (active) | 72% (active) | -17 | 29% | 41.6% | -8 | 50% | 68.5% | 9 | 92% (active) | 62.2%
14 | COc1ccc2ccc3c(c2c1)CCC(C(=O)O)C3CC(=O)O (configuration not stated) | -9% | 9% | 41.9% | -17 | 0% | 97.5% (active) | -11 | 12% | 43.6% | 0 | 27% | 93.8% (active) | -11 | 26% | 77.2% (active) | -30 | 35% | 84% (active)
15 | CCCCCC(C)(C)N=C=S | 3% | 0% | 7% | -1 | 2% | -1.65% | -1 | -3% | -1.85% | 5 | 1% | 10.3% | 1 | 0% | 8.3% | -5 | 1% | -5.6%
16 | CC(C)=C1C=C2CCC3C(C)(C(=O)O)CCCC3(C)C2CC1 (configuration not stated) (tested in a mixture with another compound) | -4% | 90% (active) | 72.5% (active) | -5 | 61% | 40.1% | -5 | 48% | 59.4% | -5 | 47% | 20.3% | -7 | 98% (active) | 38.8% | -1 | 76% (active) | 60.8%
17 | O=C1CNCCCN2CCN(CCCNCC(=O)Nc3ccc(cc3)S(=O)(=O)c3ccc(cc3)NC(=O)CNCCCN3CCN(CCCNCC(=O)Nc4ccc(cc4)S(=O)(=O)c4ccc(cc4)N1)CC3)CC2 | 1% | 99% (active) | 98.8% (active) | -25 | 99% (active) | 98.8% (active) | -14 | 99% (active) | 99% (active) | -5 | 99% (active) | 96.8% (active) | -3 | 99% (active) | 97.8% (active) | -11 | 99% (active) | 98.7% (active)
18 | CC(=O)Nc1cc(Cl)c2c(c1)C(=O)c1ccccc1-2 | 64% | 82% (active) | 91.8% (active) | 34 | 61% | 14.6% | 43 | 77% (active) | 35.6% | 24 | 35% | -23.4% | 14 | 38% | 19.1% | 41 | 79% (active) | 33%
19 | CCC1(C)C(C#N)(C#N)C1(C#N)C#N | -18% | 95% (active) | 81.7% (active) | -36 | 95% (active) | 92.6% (active) | -36 | 66% | 97.8% (active) | -42 | 85% (active) | 43.7% | -36 | 95% (active) | 95.4% (active) | -46 | 95% (active) | 98.2% (active)
